In PubChem BioAssay (NCI):
Compounds without any hit were thinned out: in the full panel of roughly 79,000, 15% have a hit. No stated cut-off is given here; in the data, active means growth inhibition above about 70%; inactive means the rest.

What was measured:
[1] = NCI Yeast Anticancer Drug Screen. Data for the rad50 strain (AID 155);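 further: 0% = growth of vehicle-only cultures of the same strain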; details: S. cerevisiae rad50 strain growth inhibition; at 50.0 µM; stronger effect = higher value
Outline: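 Relative growth inhibition (compound vs vehicle) was measured in yeast with a defined repair-gene alteration.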

[2] = NCI Yeast Anticancer Drug Screen. Data for the mec2-1 strain (AID 157); details: S. cerevisiae mec2-1 strain, at 50.0 µM, stronger effect = higher value
Outline: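 Using mec2-1 yeast: add compound, measure growth, express inhibition versus vehicle-treated cultures.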

[3] = NCI Yeast Anticancer Drug Screen. Data for the sgs1 mgt1 strain (AID 161);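 further: 0% = growth of cultures given vehicle only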; details: S. cerevisiae sgs1 mgt1 strain, at 50.0 µM, stronger effect = higher value
Outline: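 Yeast cells carrying a defined DNA-repair defect were exposed to test compounds. Growth inhibition was measured relative to vehicle-treated controls.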

[4] = NCI Yeast Anticancer Drug Screen. Data for the cln2 rad14 strain (AID 165);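 further: 0% = growth equal to vehicle treated cultures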; details: S. cerevisiae cln2 rad14 strain, at 50.0 µM, stronger effect = higher value
Outline: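 Yeast strain cln2 rad14, bearing defects in cell cycle control and DNA repair, serves as the test system; values reflect growth inhibition compared with vehicle.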

[5] = NCI Yeast Anticancer Drug Screen. Data for the bub3 strain (AID 167); details: S. cerevisiae bub3 mutant strain, at 50.0 µM, stronger effect = higher value
Outline: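 Screening used yeast with an engineered genetic alteration affecting cell cycle control. Compound-exposed cultures were compared with vehicle cultures, and reduced growth was taken as inhibition.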

[6] = NCI Yeast Anticancer Drug Screen. Data for the mlh1 rad18 strain (AID 175); details: S. cerevisiae mlh1 rad18 strain growth inhibition; at 50.0 µM; stronger effect = higher value
Outline: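 Steps: expose repair-defective yeast to compound; measure growth; express inhibition against vehicle-treated controls.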

Measured: growth inhibition

Cc1nc2c(=O)[nH]c(=S)[nH]c2[nH]c1=O
inactive: [1] -15.2% | [2] -28% | [3] -2.1% | [4] 12.5% | [5] -1.3% | [6] -1%

Cc1c(C(=O)/C=C/c2ccc(N(C)C)cc2)c(=O)n(-c2ccccc2)n1C
inactive: [1] -7% | [2] -45.1% | [3] -36.1% | [4] -8.85% | [5] -29.7% | [6] -20.1%

O=C(NCCO)c1ccc(Cl)cc1
inactive: [1] -23.6% | [2] -26.3% | [3] -30.6% | [4] 19.1% | [5] -32.4% | [6] -44.5%

OCCCc1ccccc1
inactive: [1] -0.1% | [2] -1.65% | [3] -2.55% | [4] -13.2% | [5] 3.25% | [6] -3.7%

N#CC(C(=O)C(=O)Nc1cccc(C(F)(F)F)c1)c1c(Cl)cccc1Cl (stereo unspecified)
inactive: [1] 10.1% | [2] 11.6% | [3] 17.1% | [4] -35% | [5] -1.7% | [6] 2.15%

COc1cc(/C=N\N=C(/C)c2ccc(C)cc2C)cc(OC)c1OC
inactive: [1] 21.4% | [2] 23.1% | [3] 24.8% | [4] 22.9% | [5] 24.9% | [6] 24.6%

COC(=O)/C(=N\NC(=S)NN)C(C(=O)C(=O)Nc1ccccc1C(N)=O)c1nc2ccccc2[nH]c1=O (stereo unspecified)
inactive: [1] 24.9% | [2] 6.9% | [3] 14.9% | [4] -42.5% | [5] -4.5% | [6] 23.1%

NOCCCCON
inactive: [1] -5.05% | [2] -6.8% | [3] 8.95% | [4] -66.8% | [5] 0.25% | [6] -7.05%

C[Si](C)(OCCS(=O)(=O)O)C1(Cc2cccc3ccccc23)S(=O)(=O)OCCOS1(=O)=O
inactive: [1] 13.6% | [2] -9.55% | [3] 2.6% | [4] 18.1% | [5] 13.1% | [6] 17.2%

Cc1ccccc1C=O
inactive: [1] -2.75% | [2] -32.6% | [3] 5.15% | [4] -3.35% | [5] -0.2% | [6] -0.85%

N#C/C(=C/c1ccc(Cl)cc1)C(=O)O
inactive: [1] 6.35% | [2] -2.35% | [3] -13.3% | [4] 6.35% | [5] -0.15% | [6] 21.1%

CCCCOC(=O)c1c2nc3c(C(=O)OCCCC)ccc(C)c3oc-2c(C)c(=O)c1NC(C)=O
inactive: [1] 19.4% | [2] 5.1% | [3] 6.95% | [4] 4.9% | [5] -5.3% | [6] 5.2%

CC(C)(C)c1cc2c3c(c1)C(C(F)(F)F)(C(F)(F)F)OS3(=O)(O)OC2(C(F)(F)F)C(F)(F)F
inactive: [1] 22.5% | [2] 38.8% | [3] 15.8% | [4] -2.25% | [5] 4.2% | [6] 39%

CCNC(=O)NCc1cc(C)ccc1C
inactive: [1] 7.85% | [2] -12.2% | [3] -11.4% | [4] 19.2% | [5] 6.45% | [6] 12.1%

S=C(N/N=C1\CSCc2ccccc21)Nc1cc(Cl)ccc1Cl
inactive: [1] 11.9% | [2] -4.45% | [3] 6.05% | [4] 10.2% | [5] 23.9% | [6] 0.5%

CSc1cnc2ccccc2c1Sc1c[nH]c2ccccc2c1=O
inactive: [1] -15% | [2] 3.65% | [3] 1.15% | [4] 11.8% | [5] -8.05% | [6] -12.4%

O=c1onc2c3ccccc3ncn12
inactive: [1] 15.2% | [2] 7.6% | [3] -21.2% | [4] -11.4% | [5] -8.6% | [6] 0.65%

Clc1cc(OC2C3CC4CC(C3)CC2C4)nc(Cl)n1 (stereo unspecified)
inactive: [1] 8.45% | [2] 1.45% | [3] 27.7% | [4] -1.1% | [5] 16.3% | [6] 65.8%

NCCc1c(-c2cccnc2)[nH]c2ccccc12
inactive: [1] -14.5% | [2] -9.1% | [3] -2.75% | [4] -25.4% | [5] 7.6% | [6] 1.1%

O=C1CCC(=O)N1CC1CC2CCC1C2 (stereo unspecified)
inactive: [1] 40% | [2] 4.15% | [3] 22.2% | [4] 23.8% | [5] 4.4% | [6] 36%

COC1(OC)C2(Cl)C(Cl)=C(Cl)C1(Cl)C1CCCCCC12 (stereo unspecified)
inactive: [1] -4.95% | [2] 2.8% | [3] 1.85% | [4] -60.7% | [5] -8.4% | [6] 8.15%

CC(C)N(C(=S)/N=C1/SC(C)S(=O)(=O)N1C)C(C)C (stereo unspecified)
inactive: [1] -4.95% | [2] 13.6% | [3] -5.95% | [4] -4.5% | [5] -10.8% | [6] 5.45%

Cc1ccc2[nH]c(=S)n(CCc3ccccc3)c(=O)c2c1
inactive: [1] -1.95% | [2] -23% | [3] 29.9% | [4] 6.85% | [5] 10.4% | [6] 13.7%

CC(=O)c1ccc(Cl)c(Cl)c1
inactive: [1] -3.6% | [2] -0.5% | [3] -3.75% | [4] 14.9% | [5] 4.7% | [6] -15.3%

O=C(NCCc1c[nH]c2ccccc12)C1CCCCC1
inactive: [1] -3.65% | [2] -5.45% | [3] 7.85% | [4] -25.6% | [5] 14.1% | [6] -10.1%

C#CC(C)(C)CC
inactive: [1] 21.4% | [2] -16.4% | [3] 8.35% | [4] 19.8% | [5] -8.1% | [6] 17.4%

CCCSc1cc(Cl)c(C)cc1S(=O)(=O)n1cc[nH]c1=O
inactive: [1] 11.9% | [2] 7.3% | [3] 9.15% | [4] 5.75% | [5] 13.3% | [6] 35.7%

CCCCCCCCCCCCCCCCC1Cc2ccccc2C1
inactive: [1] -12.6% | [2] 8% | [3] -12.8% | [4] -12.1% | [5] -4.15% | [6] -7.6%

CC(Cl)C(O)C#N (stereo unspecified)
inactive: [1] -25.1% | [2] -3.35% | [3] -10.8% | [4] -8.2% | [5] 1.6% | [6] -16.2%

CN(C)/C=N/NC(=O)c1ccccc1N
inactive: [1] -15% | [2] -15.7% | [3] -6.75% | [4] -11.6% | [5] 2.15% | [6] 0.55%

CSc1nc(N)c(N)c(N)n1
inactive: [1] 0.1% | [2] 2.9% | [3] -2.75% | [4] -21.8% | [5] 11.8% | [6] 14.4%

CC(C)N(CCCCO)C(C)C
inactive: [1] -0.75% | [2] -0.3% | [3] 14.2% | [4] 0.05% | [5] 2.7% | [6] 3.3%

COC(=O)CCC(=O)c1ccc2c(c1)CC1(C2)Cc2ccc3c(c2C1)CCCC3=O (stereo unspecified)
inactive: [1] -10.9% | [2] -27.1% | [3] -14.1% | [4] 5.9% | [5] -13.6% | [6] -4.25%

O=S(=O)(O)c1cc(N=Nc2cc(S(=O)(=O)O)c3ccccc3c2O)ccc1/C=C/c1ccc(N=Nc2cc(S(=O)(=O)O)c3ccccc3c2O)cc1S(=O)(=O)O
inactive: [1] 34% | [2] 36% | [3] 17.6% | [4] 13.7% | [5] 45.9% | [6] 42.6%

O=C1Nc2cccc3cc(NCC(O)CCl)cc1c23 (stereo unspecified)
inactive: [1] 31.3% | [2] 8.5% | [3] 11.4% | [4] 17.9% | [5] 3.05% | [6] -23.9%

C1CCC2(CC1)OCCS2
inactive: [1] 24.6% | [2] 1.6% | [3] 11.2% | [4] 7.8% | [5] -1.45% | [6] 6.15%

O=C(NC1CCCN1C(=O)/C=C\c1ccccc1)OCc1ccccc1 (stereo unspecified)
inactive: [1] -8.95% | [2] -4.95% | [3] -13.7% | [4] -62.5% | [5] 0.6% | [6] -12.3%

CSc1ccc(NC(=O)Nc2cccc(C(C)=O)c2)cc1
inactive: [1] 2.15% | [2] 31.2% | [3] 10.3% | [4] -17.1% | [5] 43% | [6] 24.8%

C#CCOC(=O)C(N)CS (stereo unspecified)
inactive: [1] -6.95% | [2] -20.3% | [3] -13.6% | [4] 9.8% | [5] -4.4% | [6] -13.7%

Clc1ccc2c(c1)N(C1CCCN(Cc3ccccc3)C1)c1ccccc1S2 (stereo unspecified)
inactive: [1] 45.5% | [2] 7.65% | [3] 35.1% | [4] 25.8% | [5] 43.7% | [6] 47%

COc1ccc(CCNC(=S)NN)cc1OC
inactive: [1] -15.7% | [2] -23.6% | [3] -7.35% | [4] -23.5% | [5] -17% | [6] -28.7%
